Activity calls are given as the source filed them. How the source made its calls: active means hit-call score of the fitted dose curve at least 0.9, where 1 is the maximum; inactive means score below 0.9.

The term AC50 denotes the concentration at which the activity in the assay is half-maximal.

Read-out in assay [1]: Human Leukocyte Antigen - DR isotype (HLADR), HLA-DRA (gene 3122)
Description: BSK_BE3C_HLADR: BioMAP Diversity Plus: BE3C Assay for Human Leukocyte Antigen - DR isotype (HLADR) Biomarker Activity (AID 2283032). The following applies: primary human bronchial epithelial cells; actives raise or lower the signal. An outline of the steps: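 BioMAP BE3C format: human bronchial epithelium, 24 h compound treatment, ELISA detection of HLA-DR, with bidirectional analysis relative to DMSO.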

Read-out in assay [2]: Vascular cell adhesion molecule 1 (VCAM1), VCAM1 (gene 7412)
The experiment in a line: BSK_4H_VCAM1: BioMAP Diversity Plus: 4H Assay for Vascular cell adhesion molecule 1 (VCAM1) Biomarker Activity (AID 2283033).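 Further: cell-surface VCAM-1 protein measured by ELISA.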 Particulars: primary human endothelial cells (HUVEC); actives raise or lower the signal. An outline of the steps: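 In this human endothelial (HUVEC) system, biomarker ELISA was run 24 h after compound addition, and total protein in parallel wells was assessed by SRB at 560 nm; DMSO served as negative control.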

Read-out in assay [3]: Interferon-gamma inducible Protein 10 (IP10), CXCL10 (gene 3627)
The experiment in a line: BSK_BE3C_IP10: BioMAP Diversity Plus: BE3C Assay for Interferon-gamma inducible Protein 10 (IP10) Biomarker Activity (AID 2283034). Particulars: primary human bronchial epithelial cells; actives raise or lower the signal. An outline of the steps: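 BE3C cells (human bronchial epithelial, primary); 24 h exposure; ELISA for IP-10; DMSO-referenced bidirectional fit.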

Read-out in assay [4]: Monokine induced gamma interferon (MIG), CXCL9 (gene 4283)
Description: BSK_BE3C_MIG: BioMAP Diversity Plus: BE3C Assay for Monokine induced gamma interferon (MIG) Biomarker Activity (AID 2283035).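 Further: MIG protein measured by ELISA in BE3C cultures after 24 h of dosing.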 Particulars: primary human bronchial epithelial cells; actives raise or lower the signal. An outline of the steps:
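Dose cells (human primary bronchial epithelial), incubate 24 h, quantify MIG by ELISA, then fit concentration–response in both directions relative to DMSO control.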

Read-out in assay [5]: urokinase plasminogen activator (uPA), PLAU (gene 5328)
Description: BSK_BE3C_uPA: BioMAP Diversity Plus: BE3C Assay for urokinase plasminogen activator (uPA) Biomarker Activity (AID 2283038).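 Further: uPA protein level quantified by ELISA in cell cultures; uPA read one day after compound addition.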 Particulars: primary human bronchial epithelial cells; actives raise or lower the signal. In short, it runs like this:
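ELISA read-out of uPA in human lung primary bronchial epithelial cultures, 24 h post-dosing. Gain or loss of signal fitted bidirectionally relative to DMSO baseline; cytotoxicity checked in parallel cultures via SRB total protein stain.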

Read-out in assay [6]: Urokinase-type plasminogen activator receptor (uPAR), PLAUR (gene 5329)
Description: BSK_BE3C_uPAR: BioMAP Diversity Plus: BE3C Assay for Urokinase-type plasminogen activator receptor (uPAR) Biomarker Activity (AID 2283039).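 Further: uPAR protein level measured by ELISA on the cells; cells exposed to compound for one day before measurement.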 Particulars: primary human bronchial epithelial cells; actives raise or lower the signal. An outline of the steps:
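Chemically treated human bronchial epithelial cells (lung primary) are assayed for uPAR by ELISA after 24 h, with data fitted in both directions using DMSO as negative control.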

Read-out in assay [7]: Interleukin-6 (IL6), IL6 (gene 3569)
The experiment in a line: BSK_CASM3C_IL6: BioMAP Diversity Plus: CASM3C Assay for Interleukin-6 (IL6) Biomarker Activity for (AID 2283040). The following applies: primary human coronary artery smooth muscle cells; actives raise or lower the signal.

Read-out in assay [8]: Tissue plasminogen activator (tPA), PLAT (gene 5327)
The experiment in a line: BSK_BE3C_tPA: BioMAP Diversity Plus: BE3C Assay for Tissue plasminogen activator (tPA) Biomarker Activity (AID 2283041).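 On outcome: tPA level quantified by ELISA one day after compound addition.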 Particulars: primary human bronchial epithelial cells; actives raise or lower the signal. An outline of the steps: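 Using human lung primary bronchial epithelial cells, tPA was measured by ELISA 24 h after dosing; data fitted relative to DMSO.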

Read-out in assay [9]: Interleukin-8 (IL8), CXCL8 (gene 3576)
The experiment in a line: BSK_CASM3C_IL8: BioMAP Diversity Plus: CASM3C Assay for Interleukin-8 (IL8) Biomarker Activity (AID 2283042).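 Further: IL-8 protein level quantified by ELISA.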 The following applies: primary human coronary artery smooth muscle cells; actives raise or lower the signal.

Read-out in assay [10]: Human Leukocyte Antigen - DR isotype (HLADR), HLA-DRA (gene 3122)
Description: BSK_CASM3C_HLADR: BioMAP Diversity Plus: CASM3C Assay for Human Leukocyte Antigen - DR isotype (HLADR) Biomarker Activity (AID 2283043).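 Further: cell-surface HLA-DR protein level quantified by ELISA.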 The following applies: primary human coronary artery smooth muscle cells; actives raise or lower the signal.

Read-out in assay [11]: Macrophage colony-stimulating factor (MCSF), CSF1 (gene 1435)
Description: BSK_CASM3C_MCSF: BioMAP Diversity Plus: CASM3C Assay for Macrophage colony-stimulating factor (MCSF) Biomarker Activity (AID 2283044).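 Further: M-CSF protein amount quantified by ELISA after 24 h exposure.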 Particulars: primary human coronary artery smooth muscle cells; actives raise or lower the signal.

Read-out in assay [12]: Low-density lipoprotein receptor (LDLR), LDLR (gene 3949)
The experiment in a line: BSK_CASM3C_LDLR: BioMAP Diversity Plus: CASM3C Assay for Low-density lipoprotein receptor (LDLR) Biomarker Activity (AID 2283045).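 Further: LDLR protein level on the cell surface quantified by ELISA.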 Particulars: primary human coronary artery smooth muscle cells; actives raise or lower the signal.

Read-out in assay [13]: Monocyte Chemoattractant Protein-1 (MCP1), CCL2 (gene 6347)
The experiment in a line: BSK_CASM3C_MCP1: BioMAP Diversity Plus: CASM3C Assay for Monocyte Chemoattractant Protein-1 (MCP1) Biomarker Activity (AID 2283046).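 Further: MCP-1 level quantified by ELISA 24 h after dosing.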 Particulars: primary human coronary artery smooth muscle cells; actives raise or lower the signal.

A short description of assay [14]: BSK_CASM3C_Proliferation: Cell Proliferation Assessment in the BioMAP Diversity Plus: CASM3C Assay (AID 2283047).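 Further: sulforhodamine B total protein stain as relative cell number at 560 nm; sub-confluent cells exposed 48 h before staining; fitted both ways against DMSO so gain or loss of cell number.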 The following applies: primary human coronary artery smooth muscle cells.
Read-out in assay [15]: Monokine induced gamma interferon (MIG), CXCL9 (gene 4283)
Description: BSK_CASM3C_MIG: BioMAP Diversity Plus: CASM3C Assay for Monokine induced gamma interferon (MIG) Biomarker Activity (AID 2283048).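 Further: MIG protein level measured by ELISA.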 The following applies: primary human coronary artery smooth muscle cells; actives raise or lower the signal.

Read-out in assay [16]: serum amyloid A (SAA), SAA1 (gene 6288)
Description: BSK_CASM3C_SAA: BioMAP Diversity Plus: CASM3C Assay for serum amyloid A (SAA) Biomarker Activity (AID 2283049).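 Further: SAA protein level quantified by ELISA.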 Particulars: primary human coronary artery smooth muscle cells; actives raise or lower the signal.

Assay [17] can be described thus: BSK_CASM3C_SRB: Viability Assessment in the BioMAP Diversity Plus: CASM3C Assay (AID 2283050).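 Further: total protein by SRB staining as cytotoxicity measure in parallel cultures.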 Particulars: primary human coronary artery smooth muscle cells.
Read-out in assay [18]: Thrombomodulin, THBD (gene 7056)
Description: BSK_CASM3C_Thrombomodulin: BioMAP Diversity Plus: CASM3C Assay for Thrombomodulin Biomarker Activity (AID 2283051).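 Further: thrombomodulin protein level measured by ELISA 24 h after dosing.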 The following applies: primary human coronary artery smooth muscle cells; actives raise or lower the signal.

Read-out in assay [19]: Transforming growth factor beta 1 (TGFb1), TGFB1 (gene 7040)
Description: BSK_BE3C_TGFb1: BioMAP Diversity Plus: BE3C Assay for Transforming growth factor beta 1 (TGFb1) Biomarker Activity (AID 2283036;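 further: TGF-b1 protein level measured by ELISA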). Particulars: primary human bronchial epithelial cells; actives raise or lower the signal. An outline of the steps:
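TGF-b1 measured via ELISA, 24 h after chemical dosing of human bronchial epithelial cells (BE3C). Overt cytotoxicity assessed in parallel by SRB (0.1%, TCA-fixed, 560 nm); analysis bidirectional relative to DMSO.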

Read-out in assay [20]: Plasminogen activator inhibitor-1 (PAI1), SERPINE1 (gene 5054)
The experiment in a line: BSK_BE3C_PAI1: BioMAP Diversity Plus: BE3C Assay for Plasminogen activator inhibitor-1 (PAI1) Biomarker Activity (AID 2283037). The following applies: primary human bronchial epithelial cells; actives raise or lower the signal. In short, it runs like this: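 In this multiplexed primary-cell system, bronchial epithelial cells receive test chemical and are sampled at 24 h. PAI-1 is read by ELISA, with DMSO serving as negative control for bidirectional fitting.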

On to `N#CC(Br)Br`, for which the result in assay [1], in assay [2], in assay [3], in assay [4], in assay [5] and in assay [6] was inactive. Besides, the result in [7], in assay [8], in assay [9], in [10], in [11] and in assay [12] was inactive. For the same compound, the result in [13], in [14], in [15], in [16], in assay [17] and in [18] was inactive.
Take `c1ccc(NNc2ccccc2)cc1`: the outcome in [1], in [2], in assay [3], in [4], in assay [19] and in assay [20] was inactive. For the same compound, the result in [5], in assay [6], in assay [7], in assay [8], in assay [9] and in [10] was inactive. In addition, the outcome in assay [11], in assay [12], in [13], in [14], in assay [15] and in assay [16] was inactive. The outcome in assay [17] was inactive. Further, the AC50 in [18] was 15.9 µM (active).
For the compound `Cn1cc(-c2ccccc2)c(=O)c(-c2cccc(C(F)(F)F)c2)c1`, the outcome in assay [1], in assay [2], in assay [3], in assay [4], in assay [20] and in assay [5] was inactive. Moreover, the outcome in [6], in assay [7], in assay [8], in assay [9], in assay [10] and in [11] was inactive. The result in assay [12], in assay [13], in assay [14], in assay [15], in assay [16] and in assay [17] was inactive. For the same compound, the result in [18] was inactive.
For the compound `C[C@]12C=CC3=C4CCC(=O)C=C4CC[C@H]3[C@@H]1CC[C@@H]2O`, the outcome in [1], in [2], in assay [4], in [19], in assay [5] and in assay [6] was inactive. In addition, the result in assay [9], in assay [10], in [11], in assay [12], in [13] and in [14] was inactive. The result in assay [15], in [16], in [17] and in assay [18] was inactive. Also, the AC50 in [3] was 29.2 µM (active); in assay [7], 13 µM (active); in [8], 3.97 µM (active).
Regarding `Clc1ccccc1Cl`, the outcome in assay [1], in assay [2], in assay [3], in assay [4], in [19] and in assay [5] was inactive. Also, the outcome in [6], in assay [7], in assay [8], in assay [9], in assay [10] and in [11] was inactive. The outcome in [12], in assay [13], in assay [14], in assay [15], in [16] and in assay [17] was inactive. For the same compound, the result in assay [18] was inactive.
As for `Nc1ccc(N=Nc2ccccc2)cc1`, the outcome in assay [1], in [2], in assay [3], in assay [19], in assay [5] and in [6] was inactive. Moreover, the outcome in assay [7], in assay [8], in [9], in [11], in assay [12] and in assay [13] was inactive. In addition, the outcome in assay [14], in assay [15], in assay [16], in [17] and in assay [18] was inactive. For the same compound, the AC50 in assay [10] was 16.8 µM (active).
On to `C[N+](C)(C)CC1CO1` (configuration not stated), for which the result in [1], in [2], in assay [3], in [4], in assay [19] and in assay [5] was inactive. Also, the outcome in [6], in [7], in assay [8], in assay [9], in assay [10] and in assay [11] was inactive. The result in assay [12], in assay [13], in assay [14], in assay [15], in assay [16] and in assay [17] was inactive. In addition, in assay [18], the result was inactive.

Values taken from PubChem BioAssay (EPA / NIEHS).
